NPC1 prom act = NPC1 promoter activation; Huh7 NPC1 promoter luciferase reporter, 24 h; AID 485313; Potency, µM (top dose mostly 9.22 µM), for the others: top-dose activation, usual class: activators; hit rate 2.4% among 320,000; note: % of control where 0% means no effect; nearly all actives have a fitted effect of over 60% in size
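Luminescence from an NPC1 promoter-driven luciferase reporter in stably transfected Huh7 cells was measured after 24 h compound treatment at 37 °C, followed by 10 min ambient incubation with luciferase detection reagent.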
p53 reactivator = mutant p53 re-activation in reporter cells | H1299 p53-A138V BP100-luciferase reporter, luminescence, 24 h | Potency, µM (titrated, usually from 92.2 µM), for inactives: at the highest dose activity change, positive = activation, usual class: activators | hit rate 0.063% among 320,000 | AID 504706; note: % of control where 0% means no effect; nearly all actives have a fitted effect of over 45% in size
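p53-null H1299 cells stably carrying temperature-sensitive p53-A138V and a BP100-luciferase reporter were pinned with compounds (4-point, 1:5 series) and held 24 hrs at 37 deg C. Luminescence was read 10 min after detection reagent.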
SMN2 splice up = SMN2 splice variant enhancement; HEK293 SMN2-luciferase splicing reporter, luminescence, 30-36 h; Potency, µM (top dose mostly 46.1 µM), inactives show at the top dose activity change, positive = activation, hits mostly activators; hit rate 2.8% among 210,000; AID 1458; note: % of control where 0% means no effect; nearly all actives have a fitted effect of over 55% in size
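HEK293 cells carry an SMN2 minigene-luciferase reporter in which exon 7 inclusion puts luciferase in frame. Cells were seeded at 2000 cells/well, attached for 10-12 hours, then exposed to compounds for 30-36 hours at 37C before ONE-Glo luminescence.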
ELG1 genotoxic = inducers of genotoxicity in HEK293T ELG1-luciferase cells. HEK293T ELG1-luciferase reporter, luminescence, 16 h. Potency, µM (series often up to 46 µM), without a hit: at the highest dose activity change, positive = activation, usual class: activators. hit rate 1.3% among 330,000. AID 504466; note: % of control where 0% means no effect; nearly all actives have a fitted effect of over 60% in size
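After overnight (16 hr) compound treatment at 37 °C, ELG1-luciferase HEK293T cells were lysed with ONE-Glo; luminescence quantified 30 min later at room temperature.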
FLuc modulator = counter-screen for miR-21 project: firefly luciferase inhibitors or activators. P08659. purified FLuc, Km substrates, luminescence inhibition. Potency, µM (doses to about 57.5 µM), for inactives: top-dose activity change, negative = inhibition, hits mostly inhibitors. hit rate 6.9% among 360,000. AID 588342;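 note: plate controls were vehicle for no effect and reference inhibitor for full effect; nearly all actives have a fitted effect of over 55% in size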
Target sequence (P08659 whole entry, looked up): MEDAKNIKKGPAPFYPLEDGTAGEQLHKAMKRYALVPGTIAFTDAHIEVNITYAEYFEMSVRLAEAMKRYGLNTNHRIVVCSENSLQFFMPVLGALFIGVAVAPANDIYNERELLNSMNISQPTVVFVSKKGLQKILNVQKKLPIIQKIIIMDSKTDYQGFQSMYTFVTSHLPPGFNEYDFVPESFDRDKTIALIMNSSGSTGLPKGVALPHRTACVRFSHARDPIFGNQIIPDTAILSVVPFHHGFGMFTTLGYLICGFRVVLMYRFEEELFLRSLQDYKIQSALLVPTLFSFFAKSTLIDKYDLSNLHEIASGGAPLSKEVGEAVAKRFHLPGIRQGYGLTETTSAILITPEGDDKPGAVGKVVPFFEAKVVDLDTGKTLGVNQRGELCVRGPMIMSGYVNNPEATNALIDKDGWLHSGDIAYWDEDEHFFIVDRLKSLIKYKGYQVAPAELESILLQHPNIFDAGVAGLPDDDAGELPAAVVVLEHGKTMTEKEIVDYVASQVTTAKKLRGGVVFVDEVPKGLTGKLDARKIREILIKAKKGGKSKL
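Purified P. pyralis luciferase (10nM final) with 10uM D-luciferin and 10uM ATP (Km levels) in 50mM Tris acetate pH 7.5, 10mM Mg acetate, 0.01% Tween-20, 0.05% BSA; qHTS 6-point titration, ~60 µM downward; luminescence read.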
Rab9 prom act = Rab9 promoter activation | Huh7 Rab9 promoter-luciferase reporter, luminescence, 24 h | hit rate 2.8% among 320,000 | Potency, µM (top dose mostly 9.22 µM), without a hit: at the highest dose activation, negative = inhibition, hits mostly activators; note: % of control where 0% means no effect; nearly all actives have a fitted effect of over 60% in size
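Rab9 promoter-driven luciferase in stably transfected Huh7 cells; 1500 cells/well rested 2 h, exposed to compound in DMSO for 24 h at 37 °C, 5% CO2. Luminescence read 10 min after adding luciferase reagent at ambient temperature.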
* hit, by the source's call; u = inconclusive; x = no result shown; [ ] = remark or other dose. An excerpt weighted towards active compounds, which were near 7.4% of everything screened. Calls come from the whole dose curve; as a rule, active = well fitted curve in the direction sought with a large enough effect; inconclusive = small, poorly fitted or top-dose-only effect, or another doubt; inactive = no such curve, though single readings can be large; an effect the other way counts as inactive or inconclusive. Potency is the fitted concentration of half-maximal effect.

SMILES	NPC1 prom act	p53 reactivator	SMN2 splice up	ELG1 genotoxic	FLuc modulator	Rab9 prom act
COc1cccc(C(=O)O/N=C(\N)c2ccncc2)c1OC	2%	x	25%	u	u	2%
COc1cccc(CNCCc2c[nH]c3ccccc23)c1OCc1ccccc1	2%	10%	-26%	-5%	1%	-4%
C=CCOc1cccc(CNc2cccc(C(=O)O)c2)c1	u	-1%	x	16%	9.5µM*	u
Cc1cccc(NC(=S)NNC(=O)c2ccc3c(c2)OCO3)c1	u	u	13µM*	u	4.8µM*	1.8µM*
CC(OC(=O)c1ccc([N+](=O)[O-])o1)C(=O)Nc1nc(-c2ccc(F)c(F)c2)cs1 (stereo not given)	u	u	x	14%	24µM*	u
Cc1ccc(-c2cc(-c3ccc4c(c3)NC(=O)CO4)nc3c2COc2ccc(C)cc2-3)cc1	x	x	2%	x	u	x
COc1cccc(C(=O)Nc2ccc(NC(=O)C(C)(C)C)cn2)c1	0.35µM*	6%	0.89µM*	u	0.85µM*	0.32µM*
COc1ccc(NC(=O)CSc2nc3ccccc3n2-c2ccccc2)c([N+](=O)[O-])c1	-4%	-9%	-14%	0%	-1%	-8%
Cc1ccc(NC(=O)c2ccc(CSc3nnc(C)s3)cc2)c(C)c1	u	4%	12%	5%	13µM*	u
Cc1cc2nn(-c3ccccc3)nc2cc1NC(=O)c1cccs1	u	6%	u	u	6µM*	2µM*
CCCCCn1nc(C)c(/C=N/NC(=O)c2ccoc2C)c1C	u	u	20µM*	u	21µM*	u
CC(=O)c1ccc(OCCCC(=O)Nc2cccc(-c3nn[nH]n3)c2)cc1	4%	2%	x	0%	-8%	-1%
CCN(CC)c1ccc(NC(=O)c2sc3ccccc3c2Cl)cc1	x	x	-7%	x	u	x
CCOc1ccccc1NC(=O)C(NS(=O)(=O)c1ccc2c(c1)CCC(=O)N2)c1ccccc1 (stereo not given)	x	x	25%	x	-1%	x
COc1ccc(-c2cnc(C)o2)cc1S(=O)(=O)Nc1ccc(NC(C)=O)cc1	x	x	x	x	-2%	x
O=C(NCCc1ccccc1)c1ccc2c(c1)OCCCO2	-37%	-21%	x	u	0.06µM*	u
CC(C)CCNC(=O)c1ccc2c(c1)nc1n2CCCCC1	x	x	x	x	6µM*	x
CN1CCN(c2ccc(NC(=O)c3ccc4ccccc4c3)cc2)CC1	0.32µM*	u	x	1.8µM*	1.9µM*	0.56µM*
c1ccc(COc2ccc3nocc3c2)cc1	3.2µM*	u	x	u	7.6µM*	2µM*
COc1ccccc1NC(=O)Nc1nc(CC(=O)N2CCN(c3ccc(F)cc3)CC2)cs1	-7%	-6%	x	-5%	3%	-4%
Cc1cccc(/C=N/Nc2nncc3ccccc23)c1	0.56µM*	3%	2.5µM*	0.46µM*	0.85µM*	0.32µM*
CC(=O)Nc1ccc(NC(=O)C(C)OC(=O)/C(C#N)=C/c2ccc(N(C)C)cc2)cc1 (stereo not given)	28%	18%	x	18µM*	9.5µM*	u
O=C(Nc1cccc([N+](=O)[O-])c1)Nc1cccs1	10%	27%	-19%	-8%	27µM*	9%
COC(=O)[C@H](CC(C)C)NC(=O)Nc1ccc(F)cc1	-7%	-2%	x	0%	-1%	2%
O=C(Cc1ccccc1[N+](=O)[O-])NCc1ccc2c(c1)OCO2	u	u	138%	u	u	1.8µM*
SMILES	NPC1 prom act	p53 reactivator	SMN2 splice up	ELG1 genotoxic	FLuc modulator	Rab9 prom act
COc1ccc(S(=O)(=O)NCC(c2ccc(F)cc2)N2CCOCC2)cc1Br (stereo not given)	-1%	-7%	x	0%	8%	0%
CCCCNC(=O)C(c1ccc(OCC(=O)OC)c(C(=O)OC)c1)N(Cc1ccccc1)C(=O)CCCCCN1C(=O)NC(c2ccc(-c3ccccc3)cc2)C(C(=O)OCc2ccccc2)=C1C (stereo not given)	x	x	5%	x	x	x
CCc1c(C)sc(NC(=O)c2noc(C)c2[N+](=O)[O-])c1C#N	-2%	8%	-25%	3%	11µM*	3%
O=C(NC(=S)Nc1ccccc1)c1ccc(-c2ccccc2)cc1	u	u	-1%[1.84 µM]	7%	-11%	u
O=C(Nc1ccc(-c2nc3cccnc3s2)cc1)c1ccco1	0.5µM*	18%	1.4µM*	0.92µM*	1.1µM*	0.45µM*
Cc1cccc(-n2ncc3c(N4CCCC(C)C4)ncnc32)c1 (stereo not given)	x	x	x	x	0.43µM*	x
C=CCc1ccc(OC)c(OC)c1	2%	8%	-2%	3%	2%	-5%
Cc1ccccc1NC(=O)c1c(NC(=O)Cc2ccccc2)sc2c1CCC2	x	x	-2%	x	-8%	x
CC1=NN(c2ccccc2)C(=O)/C1=C/C=C/c1ccc(N(C)C)cc1	2%	-4%	-19%	-8%	4.8µM*	6%
COc1ccccc1N1CCN(C(=O)C2CCN(S(=O)(=O)c3cnc[nH]3)CC2)CC1	x	x	1%	x	0%	x
COc1ccc(OCC(=O)NC(=O)c2ccccc2)c([N+](=O)[O-])c1	-6%	-4%	x	1%	1%	-3%
CCOc1ccc(NC(=S)Nc2cc(-c3ccccc3)[nH]n2)cc1	0%	2%	-7%	-4%	21µM*	3%
Cc1cccn2c(=O)c3cc(C#N)c(=O)n(-c4nnc(SCc5ccc(Cl)cc5)s4)c3nc12	x	x	-2%	x	1%	x
COc1ccc(NC(=O)C2CCCN(c3nccc(C)n3)C2)cc1 (stereo not given)	-1%	2%	-8%	1%	-1%	-10%
Cc1c(C(=O)Nc2cccc([N+](=O)[O-])c2)csc1-c1ccccc1	0.71µM*	2%	28µM*	u	0.85µM*	1.3µM*
O=C(OC1Cc2c(O)cc(O)cc2OC1c1cc(O)c(O)c(O)c1-c1c(C2Oc3cc(O)cc(O)c3CC2OC(=O)c2cc(O)c(O)c(O)c2)cc(O)c(O)c1O)c1cc(O)c(O)c(O)c1 (stereo not given)	x	x	8%	x	x	x
CC(C)C[C@@H](CC(=O)N[C@@H](CCC(=O)O)CC(=O)O)NC(=O)[C@@H]1CNCC[C@H]1NC(=O)C[C@@H](NC(=O)C[C@H](Cc1ccccc1)NC(=O)[C@@H]1CCCC[C@H]1N)C(C)C	x	x	4%	x	x	x
O=C(Nc1nc(-c2ccc(S(=O)(=O)N3CCOCC3)cc2)cs1)c1ccccc1	-22%	1%	-60%	-10%	-15%	-20%
CN(C(=O)c1ccco1)c1nc2c(s1)CCCC2	0.71µM*	u	14µM*	u	2.4µM*	0.89µM*
COc1ccc2cc(CCOC3CCCCO3)ncc2c1 (stereo not given)	0.32µM*	5%	x	u	2.7µM*	0.5µM*
CCn1c(/C=N/Nc2ccc(C(=O)O)cc2)nc2ccccc21	15%	1%	3%	1%	11µM*	-1%
CC(C)NC(=O)N1CCC2(CC1)CCN(C(=O)c1cc(C(F)(F)F)cc(C(F)(F)F)c1)CC2	x	x	-14%	x	x	x
CCC(C)c1ccc(NC(=O)C2CC2)cc1 (stereo not given)	16%	u	2%	u	15µM*	29%
C=CC[C@@H](CC(=O)N[C@H](CO)Cc1ccccc1)C(=O)N[C@H](COC(=O)[C@@H](CC=C)CC(=O)OC(C)(C)C)Cc1ccccc1	x	0%	x	-4%	x	x
CCOc1ccc2oc(C(=O)O)c(C)c2c1	18%	2%	x	9%	u	22%
CCn1nc(NC(=O)c2ccncc2)c2cc3cc(C)ccc3nc21	-1%	-3%	32µM*	-3%	17µM*	1%
